Results filed as inconclusive are left out. The source made the active and inactive calls. Calls come from the whole dose curve; as a rule, active = well fitted curve in the direction sought with a large enough effect; inconclusive = small, poorly fitted or top-dose-only effect, or effect the other way, or another doubt; inactive = no such curve, though single readings can be large or run the other way.
Each compound was assayed against Alpha-galactosidase A (Homo sapiens) (UniProt P06280) (assay: Confirmation of Inhibitors of Human alpha-Galactosidase Using Spleen Homogenate). Conditions: alpha-galactosidase enzyme activity; series mostly up to 56.2 µM; activity change: at the top concentration.
Sequence of Alpha-galactosidase A (Homo sapiens) (P06280 32-429 limits assumed): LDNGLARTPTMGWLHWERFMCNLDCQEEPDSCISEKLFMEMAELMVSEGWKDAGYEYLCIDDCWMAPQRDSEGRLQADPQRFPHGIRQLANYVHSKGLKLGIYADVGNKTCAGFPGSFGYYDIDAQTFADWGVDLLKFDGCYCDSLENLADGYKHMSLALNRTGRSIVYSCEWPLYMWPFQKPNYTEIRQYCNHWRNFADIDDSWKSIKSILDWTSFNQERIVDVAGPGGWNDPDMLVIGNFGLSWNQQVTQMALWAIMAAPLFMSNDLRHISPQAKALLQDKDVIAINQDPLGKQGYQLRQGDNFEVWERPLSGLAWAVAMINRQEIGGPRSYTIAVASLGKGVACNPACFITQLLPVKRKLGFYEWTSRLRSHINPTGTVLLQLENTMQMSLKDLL
Outline: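 AC50 values come from Hill-equation fits of normalised 4-methylumbelliferone fluorescence (365/440 nm, read after NaOH/glycine stop). Enzyme source: spleen homogenate; substrate 1 mM final; pH 5.0 citrate buffer; 40 min at 37C; compound titration 0.5 nM–58 uM.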
Note: 0% is about no effect.

Activity change, inactive:
O=C(c1ccccc1)N1CCN(C(=O)N(c2ccccc2)c2ccccc2)CC1 3.27%
COC(=O)CSc1cc([N+](=O)[O-])ccc1NC(=O)OC 6.45% [at 23.6 µM]
CCOc1ccccc1CNc1ccc(O)cc1 -14.5%
C[C@@H](NC(=O)c1nc[nH]c1C(=O)N[C@@H](Cc1ccccc1)C(=O)OC(C)(C)C)c1ccccc1 1.74%
CCOc1cc(CNc2ccc(O)cc2)cc(Cl)c1OCc1ccccc1 -8.01%
Cc1nnc(SCC(=O)Nc2ccc3c(c2)COC3=O)n1-c1ccccc1 0.342% [at 23.6 µM]
O=C(Nc1nc2c(s1)CN(Cc1ccccc1)CC2)C1CCCC1 -7.59%
COc1ccc(-c2nnc(NC(=O)CSc3ccc(Cl)cc3)s2)cc1 6.4%
COC(=O)c1cc(OC)c(OC)cc1NC(=O)CCCCCN1C(=O)CCC1=O 10.8% [at 23.6 µM]
CC(C)NCC(O)COc1cccc2[nH]ccc12 (stereo unspecified) -0.401%
CC1CCc2c(nc3ncnn3c2N2CCN(c3ccccc3F)CC2)C1 (stereo unspecified) 1.27% [at 23.6 µM]
COc1ccccc1NC(=O)c1ccc(Br)o1 2.69% [at 23.6 µM]
COCCNS(=O)(=O)c1ccc2c(c1)n(C)c(=O)n2C 5.41% [at 23.6 µM]
Cc1ccc(-c2nc3ncccn3c2Nc2ccc3c(c2)OCO3)o1 -5.26%
O=S(=O)(c1ccc2nc(-c3ccco3)c(-c3ccco3)nc2c1)N1CCOCC1 4.72%
Cc1[nH]nc2c1C(c1ccc(OC(=O)c3ccco3)cc1)C(C#N)=C(N)O2 (stereo unspecified) -1.13%
COc1cc(CNc2ccc(N3CCCC3)cc2)ccc1OCc1ccccc1F -3.03%
COc1ccc(NC(=O)CC2Nc3cc(C)c(C)cc3NC2=O)c([N+](=O)[O-])c1 (stereo unspecified) -2.6%
CCn1c2ccccc2c2nnc(NN)nc21 -2.78%
CCN1CCc2nc(NC(=O)CC(c3ccccc3)c3ccccc3)sc2C1 -4.56%
c1ccc(-c2nc3nc4ccccc4nc3n2CC2CCCO2)cc1 (stereo unspecified) 10.5% [at 23.6 µM]
COc1ccc(S(=O)(=O)N2CCN(C(=O)COc3ccc4c(C)cc(=O)oc4c3)CC2)cc1 9.75%
O=C(NCCCN1CCOCC1)c1cccs1 -1.58% [at 23.6 µM]
O=S(=O)(c1ccccc1Br)N1CCOCC1 8.81%
O=S(=O)(c1ccc2c(c1)C(=NNc1ccccc1)c1cc(S(=O)(=O)N3CCOCC3)ccc1-2)N1CCOCC1 13.8%
Cc1ccc(CNc2ccc(N3CCOCC3)cc2)cc1 -4.12%
Cc1ccc(S(=O)(=O)N(C)C)cc1NC(=O)COC(=O)Cc1ccc(Br)cc1 2.93%
COc1ccc(/C=c2\s/c(=C/C(=O)c3ccc(C)cc3)[nH]c2=O)cc1OC -12.8% [at 23.6 µM]
O=S(=O)(c1ccccc1Cl)N1CCOCC1 3.86%
O=C(NC1=NCCS1)C1Cc2ccccc2CN1C(=O)c1ccccc1 (stereo unspecified) -10.5%
O=C(O)c1cc(NCc2ccc3c(c2)OCO3)ccc1N1CCOCC1 1.85%
CCOC(=O)N1CCN(c2cc(N(C)CCO)c([N+](=O)[O-])c3nonc23)CC1 1.32%
C/C=C1\COC(C(=O)NCCN2CCOCC2)(C(F)(F)F)C=C1C=C1CCCCC1 (stereo unspecified) -3.09%
O=C(Cc1ncc(C(F)(F)F)cc1Cl)NCCc1ccccc1 7.47% [at 23.6 µM]
COc1cc2cc(CN(Cc3nnnn3Cc3ccccc3)CC3CCCO3)c(=O)[nH]c2cc1OC (stereo unspecified) 6.87% [at 23.6 µM]

outcome, inactive:
Oc1ccc(NCc2ccccc2OCc2ccccc2)cc1
